# Test results as given in PubChem BioAssay.
# Calls of active or inactive are those of the source.
# Legend:
# [1] = system: Plasmodium falciparum Sir2 (PF13_0152, Sir2A); assay: Plasmodium falciparum Sir2A binding compounds – biochemical, small-molecule microarray, 635 nm fluorescence, primary screen (AID 1098); details: fluorescence 635 nm, higher = more signal;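 also: score merges spot fluorescence intensity with its signal-to-noise ratio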
# [2] = probe aDKK1 binding to arrayed compounds – biochemical, biotinylated probe, 635/667 nm fluorescence, primary screen (AID 1099); details: small-molecule microarray, higher = more signal;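 also: score merges 667nm spot fluorescence with signal to noise across triplicate slides; reference of the scale not given here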
# [3] = probe aCHRDL2 binding to arrayed compounds – biochemical, biotinylated probe, 635/667 nm fluorescence, primary screen (AID 1100); details: small-molecule microarray, higher = more signal
# [4] = change in splice reporter luminescence, either direction, cell-based, HEK293, spliceosome inhibition project, primary screen (AID 1101); details: HEK293 splicing luciferase reporter, 24 h, higher = more signal, called active from +8 up or from −8 down;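 also: HEK293 cells carrying a splicing-competent luciferase reporter gene; test concentration not given here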
# [5] = target: Fibroblast growth factor 10 (Homo sapiens) (UniProt O15520); assay: compounds binding fibroblast growth factor 10 – biochemical, small-molecule microarray, 635 nm fluorescence, primary screen (AID 1102); details: FGF10 binding, fluorescence 635 nm, higher = more signal
# [6] = system: glycogen synthase kinase-3 (GSK3A per assay name; protocol says GSK3B); assay: compounds binding glycogen synthase kinase-3 – biochemical, small-molecule microarray, 635 nm fluorescence, GSK3A, primary screen (AID 1103); details: fluorescence 635 nm, higher = more signal; also: the record names both GSK3A and GSK3B
# [7] = target: Epidermal growth factor receptor (Homo sapiens) (UniProt P00533); assay: compounds binding epidermal growth factor receptor – biochemical, small-molecule microarray, 635 nm fluorescence, primary screen (AID 1104); details: EGFR binding, higher = more signal;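 also: score merges 667 nm emission intensity with spot signal to noise over triplicate slides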
# [8] = target: Follistatin-related protein 3 (Homo sapiens) (UniProt O95633); assay: compounds binding follistatin-related protein 3 – biochemical, small-molecule microarray, 635 nm fluorescence, primary screen (AID 1105); details: FSTL3 binding, higher = more signal;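 also: score merges emission near 667 nm and signal to noise per printed spot across three slides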
# [9] = target: Dickkopf-related protein 1 (Homo sapiens) (UniProt O94907); assay: small molecules binding DKK1 protein – biochemical, small-molecule microarray, 635 nm fluorescence scan, primary screen (AID 1106); details: higher = more signal;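 also: score merges emission near 667 nm with signal to noise over three replicate slides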
# [10] = system: Inhibin beta A chain (activin A); assay: small molecules binding activin A – biochemical, small-molecule microarray, 635 nm fluorescence scan, primary screen (AID 1107); details: INHBA, higher = more signal;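 also: mouse activin A protein probed at 4.33 µg/mL on printed slides; score merges bound-protein fluorescence near 667 nm with spot signal-to-noise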
# Chain of Epidermal growth factor receptor (Homo sapiens) (P00533 whole entry, looked up): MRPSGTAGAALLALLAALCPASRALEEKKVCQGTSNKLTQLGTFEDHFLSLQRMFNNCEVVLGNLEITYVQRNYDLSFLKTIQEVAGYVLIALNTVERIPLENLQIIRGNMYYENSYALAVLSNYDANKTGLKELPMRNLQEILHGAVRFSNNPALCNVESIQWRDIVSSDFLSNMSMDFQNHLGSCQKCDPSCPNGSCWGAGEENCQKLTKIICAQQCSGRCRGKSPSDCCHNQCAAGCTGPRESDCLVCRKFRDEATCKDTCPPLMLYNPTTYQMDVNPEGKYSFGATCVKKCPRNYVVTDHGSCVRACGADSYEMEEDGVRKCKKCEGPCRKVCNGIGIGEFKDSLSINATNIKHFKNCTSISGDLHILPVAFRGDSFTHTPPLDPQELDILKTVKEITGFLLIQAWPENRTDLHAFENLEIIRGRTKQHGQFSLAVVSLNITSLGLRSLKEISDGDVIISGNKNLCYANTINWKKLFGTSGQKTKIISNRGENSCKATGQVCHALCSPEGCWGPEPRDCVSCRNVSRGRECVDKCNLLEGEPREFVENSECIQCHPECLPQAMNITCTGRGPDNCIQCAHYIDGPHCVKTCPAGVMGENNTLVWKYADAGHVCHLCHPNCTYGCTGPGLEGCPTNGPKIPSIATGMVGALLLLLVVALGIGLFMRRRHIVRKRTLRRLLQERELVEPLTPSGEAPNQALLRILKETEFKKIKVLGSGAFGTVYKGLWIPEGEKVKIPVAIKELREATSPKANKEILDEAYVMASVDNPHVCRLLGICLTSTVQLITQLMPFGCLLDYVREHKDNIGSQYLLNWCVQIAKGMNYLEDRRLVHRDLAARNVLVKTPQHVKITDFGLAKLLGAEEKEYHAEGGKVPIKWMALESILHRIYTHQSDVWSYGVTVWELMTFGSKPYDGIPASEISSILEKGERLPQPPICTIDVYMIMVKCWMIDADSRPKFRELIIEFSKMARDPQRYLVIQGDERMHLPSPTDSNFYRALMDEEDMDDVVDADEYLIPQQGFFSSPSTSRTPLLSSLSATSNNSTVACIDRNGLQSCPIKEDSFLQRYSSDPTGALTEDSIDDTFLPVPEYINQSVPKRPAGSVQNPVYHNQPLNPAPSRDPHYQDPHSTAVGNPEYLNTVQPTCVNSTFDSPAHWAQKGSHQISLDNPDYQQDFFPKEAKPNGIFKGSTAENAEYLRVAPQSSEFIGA
# Chain of Dickkopf-related protein 1 (Homo sapiens) (O94907 whole entry, looked up): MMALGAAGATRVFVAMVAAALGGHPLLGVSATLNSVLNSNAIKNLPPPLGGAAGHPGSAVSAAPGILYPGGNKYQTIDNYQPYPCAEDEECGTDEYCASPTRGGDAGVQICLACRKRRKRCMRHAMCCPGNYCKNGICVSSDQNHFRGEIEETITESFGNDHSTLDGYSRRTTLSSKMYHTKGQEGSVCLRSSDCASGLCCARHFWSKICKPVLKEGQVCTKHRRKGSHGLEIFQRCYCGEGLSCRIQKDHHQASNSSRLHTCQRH
# Chain of Follistatin-related protein 3 (Homo sapiens) (O95633 whole entry, looked up): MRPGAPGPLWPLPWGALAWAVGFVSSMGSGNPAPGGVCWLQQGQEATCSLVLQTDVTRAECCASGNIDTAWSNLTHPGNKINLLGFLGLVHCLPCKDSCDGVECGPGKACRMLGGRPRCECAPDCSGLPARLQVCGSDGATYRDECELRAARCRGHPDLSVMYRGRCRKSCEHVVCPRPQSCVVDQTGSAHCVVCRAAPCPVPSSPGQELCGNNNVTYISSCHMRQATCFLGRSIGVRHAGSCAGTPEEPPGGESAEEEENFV
# Chain of Fibroblast growth factor 10 (Homo sapiens) (O15520 whole entry, looked up): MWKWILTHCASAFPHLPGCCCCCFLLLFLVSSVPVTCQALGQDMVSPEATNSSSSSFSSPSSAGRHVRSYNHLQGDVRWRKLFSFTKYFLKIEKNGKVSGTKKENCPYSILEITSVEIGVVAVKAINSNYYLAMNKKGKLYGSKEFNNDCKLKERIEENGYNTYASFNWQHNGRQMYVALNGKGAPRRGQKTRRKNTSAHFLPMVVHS
SMILES,composite z-score [1],composite z-score [2],composite z-score [3],z-score [4],composite z-score [5],composite z-score [6],composite z-score [7],composite z-score [8],composite z-score [9],composite z-score [10]
C=CCC(OC(C)=O)[C@@H]1[C@@H](N(Cc2cccc3ccccc23)C(=O)c2ccc(C)cc2)c2cc(OCCCO)ccc2N1C(=O)Cc1ccc(OC)cc1 (stereo not given in full),0.102,-0.413,-0.281,-1.53 (inactive),-0.104,0.0349,0.254,0.492,0.576,1.05
O=C/C=C/c1ccc2c(c1)OCO2,0.229,-0.295,-0.475,-0.675 (inactive),0.562,0.469,0.614,0.506,0.486,1.25
CC(c1ccccc1)C(O)C1C=CC2C(=O)NC(=O)C2N1Nc1ccccn1 (stereo not given),0.459,0.0178,0.585,1.63 (inactive),0.831,0.767,0.532,1.01,0.481,1.41
CC(C)(C)OC(=O)CC[C@]1(C(=O)N2CCCCC2)N=C(c2ccc(OCCCO)cc2)O[C@H]1c1ccccc1N=[N+]=[N-],0.668,0.639,0.869,-1.37 (inactive),0.968,0.736,0.6,0.81,-0.135,1.34
COCCCNC(=O)[C@@]1(c2ccc([N+](=O)[O-])cc2)CC(=O)N(CC23CC4CC(CC(C4)C2)C3)[C@@H]1c1ccc(CO)cc1,1.61,0.0245,-0.0133,0.00653 (inactive),1.22,1.31,0.905,1.48,1.08,0.703
O=C1O[C@@H](c2ccccc2)[C@@H](c2ccccc2)N2[C@@H](c3ccccc3OCCO)[C@]3(C(=O)Nc4ccc(C#CC5(O)CCCCCC5)cc43)[C@@H](C(=O)Nc3nc4ccccc4s3)[C@H]12,1.04,-0.0444,-0.0735,0.554 (inactive),0.68,1.25,0.369,0.996,0.28,0.251
CC(=O)Nc1cc(Br)ccc1C(=O)O,0.976,1.34,0.0861,-0.841 (inactive),0.225,0.157,-0.433,0.0984,-0.44,-0.27
CCCCCCc1nc(CCCc2cc3c(c(CCCCCC)n2)[Si](C(C)C)(C(C)C)OC3)cc2c1[Si](C(C)C)(C(C)C)OC2,-0.432,-0.33,-0.138,0.775 (inactive),-0.408,-0.242,-0.0687,-0.176,0.279,1.49
COc1ccc(CCN2C(=O)[C@@]3(Cc4ccccc42)c2ccccc2C(=O)N(Cc2ccccc2Cl)[C@H]3c2ccc(CO)cc2)cc1,1.14,0.546,0.929,-0.0194 (inactive),-0.202,-1.01,-1.12,-0.61,-0.695,0.38
C=CC[C@@]1(C(=O)N2CCOCC2)N=C(c2ccc(OCCCO)cc2)O[C@@H]1c1ccccc1N=[N+]=[N-],0.904,1.01,1.08,-2.33 (inactive),1.31,0.951,0.279,0.606,0.174,1.16
COc1cc(CO)ccc1OC(C)=O,0.144,-0.082,-0.526,-0.749 (inactive),0.171,0.536,0.558,0.516,0.668,0.167
CCCNC(=O)[C@@H]1c2ccccc2C(=O)N(Cc2ccccc2)[C@H]1c1ccc(CO)cc1,0.405,-0.0972,0.933,0.0373 (inactive),-0.239,0.0282,-0.592,-0.637,-0.744,-0.217
CC(C)OC(=O)CC(=O)CC(O)c1ccc(C#N)cc1 (stereo not given),-0.165,0.715,1.23,-1.74 (inactive),0.169,0.148,-0.361,0.078,-0.997,0.891
COCCOC(=O)N1C(=O)[C@@]2(c3cc(C#CCNC(N)=O)ccc31)[C@H](c1ccccc1OCCO)N1[C@H](c3ccccc3)[C@H](c3ccccc3)OC(=O)[C@H]1[C@@H]2C(N)=O,0.806,0.117,0.106,-0.265 (inactive),0.848,0.786,0.528,1.26,0.439,0.719
C=CCOC(=O)[C@H]1[C@@H]2C(=O)O[C@@H](c3ccccc3)[C@@H](c3ccccc3)N2[C@@H](c2ccc(OCCOC(=O)[C@@H]3C[C@@H]4C(=O)N5CCC[C@H]5C(=O)N4[C@@H]3c3ccc(O)cc3)cc2)[C@]12C(=O)Nc1ccccc12,1.53,-0.294,0.0807,0.109 (inactive),0.629,1.28,0.586,1.21,1.45,-0.23
C[C@H]1NC(=O)[C@H](Cc2ccccc2)NC(=O)[C@@]23C(=O)N[C@@H](Cc4ccccc4)C2[C@H](C)[C@@]2(C)O[C@H]2C3/C=C/C/C=C\CNC1=O (stereo not given in full),0.444,-0.245,-0.471,0.587 (inactive),-0.354,-1.16,0.203,-0.0523,0.461,1.45
COC(=O)C(CC#Cc1ccc2c(c1)[C@]1(C(=O)N2)[C@H](c2ccc(OCCO)cc2)N2[C@H](c3ccccc3)[C@H](c3ccccc3)OC(=O)[C@H]2[C@@H]1C(=O)NC[C@H](O)c1ccccc1)C(=O)OC,1.62,0.392,0.473,0.348 (inactive),0.826,0.801,0.0713,0.617,0.271,0.39
COC(=O)c1ccc(C(O)C2C=CC3C(=O)N(c4ccccc4)C(=O)C3N2Nc2ccc(C#N)cc2)o1 (stereo not given),0.969,0.51,0.669,1.28 (inactive),0.989,0.137,0.219,0.311,-0.0752,0.961
CC(C)NC(=O)[C@@H]1c2ccccc2C(=O)N(Cc2ccccc2)[C@H]1c1ccc(CO)cc1,1.62,0.652,1.11,0.00875 (inactive),0.462,0.263,-1.41,-0.942,-1.05,-0.212
CS(=O)(=O)CCOC(=O)C1=CC(CCCO)=CC(c2cccs2)N(Cc2cc3c(cc2Br)OCO3)C=C1C(=O)OCCS(C)(=O)=O (stereo not given),0.727,-0.0606,0.15,0.576 (inactive),1.04,1.25,0.259,1.22,0.238,1.2
COCCOC(=O)N1C(=O)[C@@]2(c3cc(C#Cc4ccc(OC)cc4)ccc31)[C@H](C(=O)N1CCN(c3ncccn3)CC1)[C@H]1C(=O)O[C@H](c3ccccc3)[C@H](c3ccccc3)N1[C@@H]2c1ccc(O)cc1,-0.12,-0.138,0.0953,-0.772 (inactive),-0.0132,-0.0617,-0.026,0.246,0.37,-0.0611
COCCOC(=O)N1C(=O)[C@@]2(c3cc(C#CCC(C(=O)OC)C(=O)OC)ccc31)[C@H](c1ccccc1OCCO)N1[C@H](c3ccccc3)[C@H](c3ccccc3)OC(=O)[C@H]1[C@@H]2C(N)=O,1.38,0.152,0.188,-5.03 (inactive),1.22,1.31,0.249,1.13,0.451,0.0274
CCCCCN1CC=CC23O[C@@H]4/C=C\CCC(C)OC(=O)C4[C@H]2C(=O)N(CCCCCO)[C@@H]3C1=O (stereo not given in full),0.16,-0.499,-0.0779,-0.228 (inactive),-0.57,-0.77,0.361,-0.501,-1.07,-0.362
COC(=O)[C@@]1(Cc2ccc(OC)cc2)[C@H]2c3cc(C(=O)N(C)C)n(Cc4c(OC)[nH]cc(C)c4=O)c3C[C@H]2CN1C(=O)c1ccccc1,1.04,1.8,0.628,-1.07 (inactive),0.0004,-0.208,0.197,0.037,-0.41,1.23
O=C1[C@]2(CO)C=C(Br)[C@@H](C[C@@H]2c2ccccc2)[C@@]12CO2,0.628,0.0144,0.0065,0.359 (inactive),0.208,-0.626,-0.135,0.419,0.357,0.263
O=C1C[C@]2(c3ccc([N+](=O)[O-])cc3)C(=O)N(CC(F)(F)F)c3cc(CO)ccc3[C@H]2N1CC12CC3CC(CC(C3)C1)C2,1.75,-0.157,0.115,0.452 (inactive),0.0399,0.284,-0.736,0.23,0.301,0.36
CC(C)CNC(=O)[C@@]1(c2ccc([N+](=O)[O-])cc2)CC(=O)N(CC23CC4CC(CC(C4)C2)C3)[C@@H]1c1ccc(CO)cc1I,1.13,0.109,0.0793,-0.125 (inactive),1.04,1.3,0.578,1.08,0.808,0.383
